Assay results: the supplement of paper PMC6555819

Legend:
Assay in all cases: PBM binding z-score (relative to random genomic background probes); higher = stronger binding; sequences stand for … in GC…GCGATTGACAGCGTAGAATGAAGG
[1] = tested on: RARb homodimer (NR concentration 270 nM)
In short: (§1)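 Binding buffer was PBS pH 7.4 with 2% milk, 0.02% Triton X-100, 1 mM DTT, 0.2 mg/mL BSA and 0.4 mg/ml salmon testes DNA. In it, ligand-free nuclear receptor dimers were incubated 1 h on custom Agilent 4×180K protein-binding microarrays carrying double-stranded probes. Antibodies against each partner (one per run) detected binding, and z-scores were calculated against random background probes after regression normalization of scanned fluorescence.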

[2] = tested on: RARg:RXRa (NR concentration 270 nM, RXRa partner concentration 90 nM)
In short: as §1

[3] = tested on: RARg homodimer (NR concentration 270 nM)
In short: as §1

[4] = tested on: RXRa DBDmut IVT, anti-RXR (DBD mutation: RXRa K156A/R161A, NR concentration 90 nM)
In short: as §1

[5] = tested on: RXRa homodimer (NR concentration 180 nM)
In short: as §1

[6] = tested on: THRa:RXRa (NR concentration 90 nM, RXRa partner concentration 90 nM)
In short: as §1

[7] = tested on: THRa homodimer (NR concentration 90 nM)
In short: as §1

[8] = tested on: VDR homodimer (NR concentration 270 nM)
In short: as §1

Sequence | PBM binding z-score [1] | PBM binding z-score [2] | PBM binding z-score [3] | PBM binding z-score [4] | PBM binding z-score [5] | PBM binding z-score [6] | PBM binding z-score [7] | PBM binding z-score [8]
TCTCGGAGGCCACGAAGGTCAGAGCTTTCCAGAG | 3.74 | 3.08 | 3.36 | 0.442 | 1.88 | 2.12 | -0.105 | 0.706
GCTGCTAGGTCATCTGATGGTCAGCTAAAGCTCG | 3.52 | 5.15 | 4.96 | 2 | 2.79 | 2.97 | 0.735 | 0.443
TCTGCTAGGTCAACGATGGTCATCTAATCTGCTA | 3.5 | 4.05 | 4.69 | 1.07 | 2.9 | 3.45 | 0.805 | -0.118
CTTACTGGGCCAAAAAGGTCATTGATGCCGATAA | 4.5 | 4.8 | 4.65 | 1.08 | 5.37 | 3.21 | 0.313 | 2.72
AGAATGAGGTTCAGATCAGGGAAACAGAATACAT | 0.405 | 0.907 | 0.758 | 1.63 | 1.02 | 2.61 | -0.043 | 1.03
AGAACGAGGTTATACGTAGATCAGGGAAGAAAGT | 0.438 | 1.69 | 1.07 | 1.54 | 2.02 | 1.41 | 0.179 | 0.807
AGAATGAGGTTATACTTAGATCAGGGAAGAAAGT | 0.8 | 1.56 | 1.14 | 1.87 | 1.87 | 1.96 | 0.882 | 0.999
ACTATGAGTTGAGACGAGGGCAACCGATAGGTTG | 1.27 | 1.15 | 1.14 | 0.701 | 0.821 | 3.63 | 0.024 | 0.979
ATCTTTAGGTAACCAAGTTCAGTGAATGCCGAAC | 1.55 | 0.783 | 1.04 | 1.36 | 0.709 | 2.07 | 1.25 | 2.66
CCTGCTAGGTGATGGTCAGCTAATCTACAGTATG | -0.121 | -0.189 | 0.108 | -0.024 | -0.424 | -0.498 | -0.545 | -0.612
GGAACGCGGGCATTCGAGTTGATAGCATGGCGAT | -0.894 | -0.144 | -0.0858 | 0.211 | -0.381 | 0.468 | -1.25 | 0.00818
GCAACGAGGGCATTCGAGTTGATAGCATGGCGAT | 0.663 | 0.926 | 1.45 | 3.01 | 0.65 | 3.31 | -0.513 | 3.27
TCTTGTAGATCAAAGGTTACGAAAGCCGAAGCCT | 1.9 | 2.29 | 1.06 | 0.663 | 3.64 | 1.66 | -0.301 | -0.125
CCTAGTTGGTGAGGAGGTCACACACCGGATATGA | 3.83 | 4.09 | 3.23 | 0.474 | 3.91 | 3.34 | 2.03 | 2.53
ATCTCTAGGTAAGACTCAGTTAAGTGAAGAACGC | 0.172 | 0.0663 | 0.313 | 0.443 | 0.197 | 0.607 | 0.783 | 0.377
ACCCGGAGGACAAAGGTCAGAGCTACGCCAGTGA | 4.67 | 6.15 | 5.22 | 0.737 | 4.97 | 3.4 | 0.681 | 1.24
ACTAGCCGGCCAAGTTTGGGTCACTCAAACAAAG | 2.27 | 1.35 | 1.48 | -0.475 | 0.851 | 2.15 | 1.23 | 0.121
GGAACGAGGGCAAAGTTGATGGCATCTGTCGACG | 1.32 | 2.05 | 1.74 | 2.62 | 1.97 | 1.55 | -0.087 | 1.7
ATATGTAGGTTAAGAGTCATTCAGGTTGGTTCGC | 1.26 | 1.23 | 1.13 | 0.882 | 1.53 | 1.24 | 0.283 | 1.24

Sequence | PBM binding z-score [1] | PBM binding z-score [2] | PBM binding z-score [3] | PBM binding z-score [4] | PBM binding z-score [5] | PBM binding z-score [6] | PBM binding z-score [7] | PBM binding z-score [8]
CCTACTGGGCCTAGGTCATTGATCAGTCAAAGCA | 2.06 | 2.02 | 1.46 | -0.592 | 1.34 | 2.07 | 0.765 | 0.74
AGTCAAGGTTCAGGACGAGGTAACGTAAAGCACG | 1.55 | 3.45 | 2.41 | 2.61 | 2.19 | 3.55 | 1.75 | 2.25
ACTATTAGTTGAATTAGGGCAACCGATACGACGC | 0.778 | 0.551 | 0.997 | 0.675 | 0.283 | 1.54 | 0.513 | 0.497
GCTTACGGGTCAAAGGATATAGCATGAATAGAAT | 2.26 | 4.62 | 3.96 | 1.92 | 5.17 | 2.22 | -0.222 | 0.703
TAGCCTAGGTCATTCAGGGCCCAGTATAGAAAGC | 2.54 | 3.96 | 4.34 | 1.96 | 3.13 | 3.47 | 0.59 | 1.54
TCTTGTAGATAAAAGGTTAAGAAAGCCGAAGCCT | 1.42 | 1.43 | 0.971 | 1.2 | 2.28 | 1.14 | -0.62 | 0.00564
CCTAGTTGGTCAGGACGTCACACACCGGATATGA | 0.767 | 0.464 | 0.776 | 0.386 | 0.296 | 0.673 | 1.03 | 0.558
TTAGACAGGTGAAGGTAACTCAGGTACGCAGTCG | 0.861 | 0.559 | 0.81 | -0.329 | 0.753 | 1.48 | 0.377 | 0.53
AGAATGAGGTTATTCGTAGATCAGGGAAGAAAGT | 0.677 | 1.86 | 0.782 | 2.5 | 2.29 | 2.32 | 0.475 | 1.07
GCTTACGGGTCAAAGGTTATAGCATGAATAGAAT | 3.25 | 6.76 | 4.71 | 2.42 | 9.18 | 4.02 | 0.25 | 1.58
TCTTGTAGATCAATAGAGGTAAAGAAAGTGCGCT | -0.162 | 0.0817 | 0.0168 | 0.436 | 0.364 | 1.9 | -0.539 | -0.6
ATCGAAAGGTCGACGAGGTGAGTAGACACCGTTT | 2.83 | 4.43 | 3.75 | 0.736 | 4.27 | 3.85 | 0.861 | 0.955
ACTAGTTGGTCAGCTGTGGTCACACACAATTCGG | 1.25 | 0.489 | 0.965 | 0.13 | 0.281 | 1.77 | 0.0925 | 0.0683
CCGACTGGGGCAAAAGGTTACCATAAGCCAGCCC | 3.28 | 3.72 | 2.32 | 0.0121 | 2.71 | 1.44 | -0.187 | -0.455
CCTTACGGGCCACTGACAGGTTATAGCATTTGGA | 0.8 | 0.731 | 0.737 | -0.085 | 0.326 | 0.0187 | -0.159 | -0.034
ACAGACAGGTGAGTGATGGTAACTCAGCTGGACG | -0.167 | 0.351 | 0.407 | -0.204 | 0.27 | -0.225 | -0.414 | -0.122
GGAACGAGGACAAAGTTGATAGCATCTGTCGACG | 0.33 | 0.769 | 1.2 | 1.23 | 0.361 | 2.36 | 0.861 | 0.141
TCTTGTAGATCAAGCAGTTTAAGAAAGCCTGAGT | -0.362 | -0.283 | -0.421 | 0.644 | -0.114 | -0.266 | -0.588 | -0.00897
AGAACGAGGGCAATCAGTTGATAGCACGGGTGGC | 1.08 | 1.25 | 1.74 | 1.89 | 0.909 | 1.04 | 0.0484 | 1.61

Sequence | PBM binding z-score [1] | PBM binding z-score [2] | PBM binding z-score [3] | PBM binding z-score [4] | PBM binding z-score [5] | PBM binding z-score [6] | PBM binding z-score [7] | PBM binding z-score [8]
GCAGACAGGGGAAACGCAGGTAACTCAGGGTGGC | -0.497 | -0.368 | -0.487 | -0.47 | -0.164 | 0.986 | -0.308 | -0.688
GTACCAAGGTGAACAGGTCGTTGATGAGTAGGCG | 1.76 | 1.95 | 1.02 | -0.221 | 1.67 | 2.22 | 0.534 | 0.0817
TCTCGGAGGACACAAAAGGTCAGAGCTCGACATC | 4.4 | 4.67 | 4.91 | 1.15 | 3.9 | 3.41 | 1.1 | 1.02
ACTAGCAGGCCAAGGGTCACACAAGATTAGTCCG | 4.06 | 4.6 | 4.2 | 0.3 | 4.68 | 3.16 | 0.442 | 1.42
TGAATGAGGTTACAGATCAGGGAACGTGGCGTCG | 0.793 | 1.89 | 1.4 | 0.394 | 2.29 | 2.67 | 0.836 | 0.364
TAGCCTAGGTCATTGGGCCAGCATAGTACGCATC | 2.94 | 3.88 | 4.34 | 1.49 | 3.01 | 2.76 | 0.613 | 0.817
TCATATCGGTAATACAGGTGAAAGTCGGCATCTA | 0.531 | 0.354 | 0.441 | 1.09 | 0.783 | 0.59 | 0.42 | 0.435
TCTATTAGTTGATTCGGGCAACCGAAACAGCGGA | 0.249 | 0.385 | 0.285 | 1.15 | 0.328 | 0.247 | 0.0848 | 0.228
CAAACTAGGTCAAGGTCAACGTCGGTTTGTGCCA | 5.65 | 6.16 | 6.86 | 2.58 | 5.91 | 4.62 | 4.3 | 3.89
CCTTACGGGTCACTGACTGGTTATAGCATTTGGA | 3.06 | 5.04 | 4.61 | 1.84 | 4.93 | 2.52 | 0.498 | 1.03
TCGAGTAGATTAGGGGCATTCAGAATGGCGTCGA | 0.0337 | -0.202 | -0.446 | 0.574 | 0.16 | 0.515 | -0.591 | 0.687
GCTGCTAGCTCAGGTTGGTCAGCTAACGGGTACG | -0.467 | -0.618 | -0.751 | -0.375 | -1.02 | -0.615 | -0.751 | -0.32
ATATGTAGGTGAGCTGGGGTCATTCAGACTAGGC | 3.97 | 4.01 | 2.84 | 1.57 | 5.56 | 5.14 | 3.37 | 4.43
TCAGACAGGTGAAGGTAAGTCAGGTACGCAGTCG | 1.09 | 0.505 | 0.581 | 1.17 | 0.716 | 0.959 | 0.538 | 0.0228
GATACAGGGTCAAGGCCTGAGTACGCGTATTGAT | 3.54 | 5.4 | 5.41 | 2.19 | 5.69 | 3.37 | 0.931 | 2.52
TCTTGTCGATCAGCAGGTTAAGAAAGCTGGCCAA | 0.242 | -0.108 | -0.509 | 0.615 | 0.217 | 0.316 | -0.476 | -0.421
ACTATTAGTTGAGACGAGGGCAACTGATAGGTTG | 1.19 | 0.865 | 0.97 | 0.568 | 0.797 | 2.41 | 0.298 | 0.702
TTACCAAGGTGAAGGTCGTCGATCCCTCTGTAGA | 1.78 | 1.59 | 1.7 | -0.188 | 2.12 | 2.36 | 0.653 | -0.137
TCTATTAGTTGAAGGGCATCCGACGAGTCCGTTT | 0.904 | 0.374 | 0.361 | 1.86 | 0.598 | 0.0886 | 0.288 | 1.51
